Test results from publication PMC7862700, “An all-to-all approach to the identification of sequence-specific readers for epigenetic DNA modifications on cytosine”.

Tests used:
Assay in all cases: DAPPL (digital affinity profiling via proximity ligation, sequencing); 10 mM Tris-HCl pH 7.5, 50 mM NaCl, 1 mM DTT, 4% glycerol, room temperature, 30 min; GST-TFs on glutathione beads, 16-mer random dsDNA library, 0.1% formaldehyde crosslink after washing; high values mean tight binding
FEV = target: T1, FEV (Homo sapiens, UniProt Q99581 1-238); conditions: protein: recombinant; tags: N-terminal GST; dsDNA, one strand shown
T1 sequence: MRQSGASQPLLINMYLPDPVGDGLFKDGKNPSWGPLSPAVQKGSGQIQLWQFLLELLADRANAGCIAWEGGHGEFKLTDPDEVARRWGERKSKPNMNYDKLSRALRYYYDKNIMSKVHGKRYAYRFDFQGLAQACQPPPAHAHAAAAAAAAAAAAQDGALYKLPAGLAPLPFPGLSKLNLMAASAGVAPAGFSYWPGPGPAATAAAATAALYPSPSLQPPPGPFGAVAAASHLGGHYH
Method in brief: (§1)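 Pools of DNA-barcoded human transcription factors, expressed in yeast as GST fusions on glutathione beads and combined with a tag-only sample, were incubated with 200 nmole of a 16-mer random double-stranded DNA library. Incubation took 30 min at room temperature in Tris/NaCl/DTT/glycerol buffer and was followed by washing, 0.1% formaldehyde crosslinking, proximity ligation (BsaI/T4 ligase, 1 h, 37 °C), PCR amplification and sequencing on an Illumina NextSeq500. Binding signal is the ratio of a hexamer's read frequency for a factor to its frequency for the tag-only sample.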

ETV5 = ETV5 (Homo sapiens, UniProt P41161 1-510); conditions: protein: recombinant; tags: N-terminal GST; dsDNA, one strand shown
Chain of ETV5 (P41161 whole entry): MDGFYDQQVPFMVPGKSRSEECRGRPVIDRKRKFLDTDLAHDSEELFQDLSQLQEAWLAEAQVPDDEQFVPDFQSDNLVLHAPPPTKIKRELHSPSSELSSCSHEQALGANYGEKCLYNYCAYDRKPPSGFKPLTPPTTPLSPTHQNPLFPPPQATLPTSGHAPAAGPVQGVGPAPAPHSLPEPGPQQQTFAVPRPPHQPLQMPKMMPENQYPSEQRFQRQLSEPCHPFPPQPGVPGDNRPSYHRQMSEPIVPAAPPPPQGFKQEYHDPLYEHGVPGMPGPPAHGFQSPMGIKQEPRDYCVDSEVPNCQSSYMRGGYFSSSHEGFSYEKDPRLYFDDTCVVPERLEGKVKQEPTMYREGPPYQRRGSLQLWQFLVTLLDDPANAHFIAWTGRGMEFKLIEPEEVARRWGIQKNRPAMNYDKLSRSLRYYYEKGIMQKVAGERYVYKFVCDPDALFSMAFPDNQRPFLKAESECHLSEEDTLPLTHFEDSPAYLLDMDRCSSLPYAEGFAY
Method in brief: as §1

HSF1 = HSF1 (Homo sapiens, UniProt Q00613 1-529); conditions: protein: recombinant; tags: N-terminal GST; chain copies: 3; dsDNA, one strand shown
Chain of HSF1 (Q00613 whole entry): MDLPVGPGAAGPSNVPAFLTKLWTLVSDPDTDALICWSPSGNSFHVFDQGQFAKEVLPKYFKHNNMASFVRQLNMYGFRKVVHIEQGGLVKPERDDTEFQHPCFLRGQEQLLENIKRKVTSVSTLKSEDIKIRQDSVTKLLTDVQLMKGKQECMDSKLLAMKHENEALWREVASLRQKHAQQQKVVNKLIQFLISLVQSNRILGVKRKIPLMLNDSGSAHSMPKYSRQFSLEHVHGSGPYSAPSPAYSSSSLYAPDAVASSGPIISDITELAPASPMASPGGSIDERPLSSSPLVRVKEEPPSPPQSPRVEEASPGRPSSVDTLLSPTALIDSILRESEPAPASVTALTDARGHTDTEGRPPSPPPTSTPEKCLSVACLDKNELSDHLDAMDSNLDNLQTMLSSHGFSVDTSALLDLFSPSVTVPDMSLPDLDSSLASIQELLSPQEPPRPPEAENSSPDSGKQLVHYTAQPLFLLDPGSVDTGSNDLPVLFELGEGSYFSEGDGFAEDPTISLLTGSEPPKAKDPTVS
Method in brief: as §1

SPIC = target: T2, SPIC (Homo sapiens, UniProt Q8N5J4 1-248); conditions: protein: recombinant; tags: N-terminal GST; dsDNA, one strand shown
T2 sequence: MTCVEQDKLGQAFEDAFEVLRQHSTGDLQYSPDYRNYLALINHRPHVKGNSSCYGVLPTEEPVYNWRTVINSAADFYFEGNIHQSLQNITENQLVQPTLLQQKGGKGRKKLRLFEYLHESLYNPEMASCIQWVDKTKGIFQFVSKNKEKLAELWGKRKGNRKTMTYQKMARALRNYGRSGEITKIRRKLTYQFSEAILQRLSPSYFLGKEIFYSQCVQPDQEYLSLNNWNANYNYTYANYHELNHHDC
Method in brief: as §1

ELF4 = ELF4 (Homo sapiens, UniProt Q99607 1-663); conditions: protein: recombinant; tags: N-terminal GST; dsDNA, one strand shown
Chain of ELF4 (Q99607 whole entry): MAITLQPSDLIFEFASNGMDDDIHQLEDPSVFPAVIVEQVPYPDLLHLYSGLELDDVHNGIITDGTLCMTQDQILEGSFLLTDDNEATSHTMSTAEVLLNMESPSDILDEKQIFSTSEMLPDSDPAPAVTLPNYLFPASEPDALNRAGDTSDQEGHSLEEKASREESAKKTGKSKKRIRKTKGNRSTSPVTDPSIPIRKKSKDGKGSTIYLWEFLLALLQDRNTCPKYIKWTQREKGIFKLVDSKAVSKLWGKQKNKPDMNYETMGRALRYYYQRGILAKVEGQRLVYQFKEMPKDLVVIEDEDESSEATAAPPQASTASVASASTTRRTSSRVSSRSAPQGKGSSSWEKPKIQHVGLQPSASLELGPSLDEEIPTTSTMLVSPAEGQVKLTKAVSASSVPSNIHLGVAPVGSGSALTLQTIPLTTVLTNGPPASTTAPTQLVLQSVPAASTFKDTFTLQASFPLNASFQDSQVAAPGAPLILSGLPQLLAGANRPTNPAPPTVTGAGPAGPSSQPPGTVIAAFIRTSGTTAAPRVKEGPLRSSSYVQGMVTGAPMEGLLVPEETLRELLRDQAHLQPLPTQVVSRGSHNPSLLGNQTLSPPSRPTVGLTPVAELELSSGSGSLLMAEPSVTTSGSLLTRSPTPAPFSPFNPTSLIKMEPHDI
Method in brief: as §1

ELK4 = target: T3, ELK4 (Homo sapiens, UniProt P28324-2 1-405); conditions: protein: recombinant; tags: N-terminal GST; dsDNA, one strand shown
T3 sequence: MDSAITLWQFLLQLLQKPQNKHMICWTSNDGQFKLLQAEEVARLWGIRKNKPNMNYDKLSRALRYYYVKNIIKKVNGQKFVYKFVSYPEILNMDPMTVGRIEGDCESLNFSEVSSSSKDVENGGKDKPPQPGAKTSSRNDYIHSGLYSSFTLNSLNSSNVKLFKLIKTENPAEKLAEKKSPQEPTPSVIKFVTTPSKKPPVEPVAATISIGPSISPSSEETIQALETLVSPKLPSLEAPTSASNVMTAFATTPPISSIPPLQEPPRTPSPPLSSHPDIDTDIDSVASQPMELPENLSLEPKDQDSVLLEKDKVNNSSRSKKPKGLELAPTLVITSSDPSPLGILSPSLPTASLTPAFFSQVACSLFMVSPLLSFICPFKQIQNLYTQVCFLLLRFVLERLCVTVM
Method in brief: as §1

ETV2 = target: T4, ETV2 (Homo sapiens, UniProt O00321 1-342); conditions: protein: recombinant; tags: N-terminal GST; dsDNA, one strand shown
T4 sequence: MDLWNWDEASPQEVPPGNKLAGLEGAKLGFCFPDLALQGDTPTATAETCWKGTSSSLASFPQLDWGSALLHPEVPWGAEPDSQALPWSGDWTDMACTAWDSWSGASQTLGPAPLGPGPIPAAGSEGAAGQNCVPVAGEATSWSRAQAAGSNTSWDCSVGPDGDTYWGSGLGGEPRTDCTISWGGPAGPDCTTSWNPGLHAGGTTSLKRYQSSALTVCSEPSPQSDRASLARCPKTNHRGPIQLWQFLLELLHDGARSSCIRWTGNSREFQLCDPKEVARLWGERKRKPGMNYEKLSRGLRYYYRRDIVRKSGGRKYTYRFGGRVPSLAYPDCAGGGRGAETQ
Method in brief: as §1

ELF3 = target: T5, ELF3 (Homo sapiens, UniProt P78545 1-371); conditions: protein: recombinant; tags: N-terminal GST; dsDNA, one strand shown
T5 sequence: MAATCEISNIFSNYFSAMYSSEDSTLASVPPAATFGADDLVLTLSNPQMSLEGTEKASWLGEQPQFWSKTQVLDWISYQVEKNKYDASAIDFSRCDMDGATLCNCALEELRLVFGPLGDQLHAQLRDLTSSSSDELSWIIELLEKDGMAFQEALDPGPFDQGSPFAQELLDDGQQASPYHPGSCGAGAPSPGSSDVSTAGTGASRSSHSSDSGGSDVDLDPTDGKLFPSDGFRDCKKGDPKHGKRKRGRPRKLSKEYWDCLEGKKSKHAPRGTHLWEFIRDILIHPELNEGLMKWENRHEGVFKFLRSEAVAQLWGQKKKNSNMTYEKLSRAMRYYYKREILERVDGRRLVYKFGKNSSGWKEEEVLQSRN
Method in brief: as §1

CRX = CRX (Homo sapiens, UniProt O43186 1-299); conditions: protein: recombinant; tags: N-terminal GST; dsDNA, one strand shown
Chain of CRX (O43186 whole entry): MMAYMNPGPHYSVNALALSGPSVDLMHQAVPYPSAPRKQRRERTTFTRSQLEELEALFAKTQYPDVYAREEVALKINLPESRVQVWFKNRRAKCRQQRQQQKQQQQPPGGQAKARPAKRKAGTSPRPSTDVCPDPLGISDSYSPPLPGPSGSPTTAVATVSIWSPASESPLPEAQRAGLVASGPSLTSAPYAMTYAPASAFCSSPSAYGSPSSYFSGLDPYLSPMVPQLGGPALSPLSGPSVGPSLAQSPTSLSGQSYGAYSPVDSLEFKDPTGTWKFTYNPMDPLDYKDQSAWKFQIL
Method in brief: as §1

ETV1 = ETV1 (Homo sapiens, UniProt P50549 1-477); conditions: protein: recombinant; tags: N-terminal GST; dsDNA, one strand shown
Chain of ETV1 (P50549 whole entry): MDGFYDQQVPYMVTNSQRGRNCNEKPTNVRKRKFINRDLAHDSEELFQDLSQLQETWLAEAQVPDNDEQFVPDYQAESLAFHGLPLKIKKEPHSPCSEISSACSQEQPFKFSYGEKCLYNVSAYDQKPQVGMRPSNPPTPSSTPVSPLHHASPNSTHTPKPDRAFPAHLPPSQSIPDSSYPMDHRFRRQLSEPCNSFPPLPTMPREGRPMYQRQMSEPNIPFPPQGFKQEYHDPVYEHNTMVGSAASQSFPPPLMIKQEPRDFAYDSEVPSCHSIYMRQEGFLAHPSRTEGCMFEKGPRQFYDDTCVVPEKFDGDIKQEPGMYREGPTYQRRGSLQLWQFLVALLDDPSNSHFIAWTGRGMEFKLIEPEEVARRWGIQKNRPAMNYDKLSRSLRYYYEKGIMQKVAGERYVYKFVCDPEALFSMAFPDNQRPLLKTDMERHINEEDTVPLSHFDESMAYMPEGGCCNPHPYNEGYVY
Method in brief: as §1

ERF = target: T6, ERF (Homo sapiens, UniProt P50548 1-548); conditions: protein: recombinant; tags: N-terminal GST; dsDNA, one strand shown
T6 sequence: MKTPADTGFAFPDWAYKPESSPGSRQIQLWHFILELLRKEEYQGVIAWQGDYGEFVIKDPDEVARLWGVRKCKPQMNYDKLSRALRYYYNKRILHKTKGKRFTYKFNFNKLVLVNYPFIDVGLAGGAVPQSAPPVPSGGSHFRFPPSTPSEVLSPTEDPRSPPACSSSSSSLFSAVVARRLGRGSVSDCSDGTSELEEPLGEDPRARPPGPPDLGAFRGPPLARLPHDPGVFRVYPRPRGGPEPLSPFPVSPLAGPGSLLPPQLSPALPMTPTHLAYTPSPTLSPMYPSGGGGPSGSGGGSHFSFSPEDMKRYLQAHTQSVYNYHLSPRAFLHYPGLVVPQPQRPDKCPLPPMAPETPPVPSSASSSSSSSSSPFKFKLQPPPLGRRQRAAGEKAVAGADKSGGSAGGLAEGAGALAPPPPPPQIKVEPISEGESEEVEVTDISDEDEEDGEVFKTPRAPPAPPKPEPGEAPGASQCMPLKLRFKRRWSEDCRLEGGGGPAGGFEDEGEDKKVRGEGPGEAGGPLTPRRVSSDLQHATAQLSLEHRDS
Method in brief: as §1

ETV3L = target: T7, ETV3L (Homo sapiens, UniProt Q6ZN32 1-361); conditions: protein: recombinant; tags: N-terminal GST; dsDNA, one strand shown
T7 sequence: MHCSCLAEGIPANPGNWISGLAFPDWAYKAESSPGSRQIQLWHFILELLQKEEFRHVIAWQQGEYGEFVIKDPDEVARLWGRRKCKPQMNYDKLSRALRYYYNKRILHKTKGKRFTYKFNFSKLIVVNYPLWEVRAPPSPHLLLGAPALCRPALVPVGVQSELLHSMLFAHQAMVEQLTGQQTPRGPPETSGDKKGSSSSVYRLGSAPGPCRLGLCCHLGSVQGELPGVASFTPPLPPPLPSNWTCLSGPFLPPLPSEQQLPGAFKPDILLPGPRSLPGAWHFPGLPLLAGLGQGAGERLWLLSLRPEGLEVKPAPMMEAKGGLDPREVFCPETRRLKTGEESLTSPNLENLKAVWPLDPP
Method in brief: as §1

ETS2 = target: T8, ETS2 (Homo sapiens, UniProt P15036 1-469); conditions: protein: recombinant; tags: N-terminal GST; dsDNA, one strand shown
T8 sequence: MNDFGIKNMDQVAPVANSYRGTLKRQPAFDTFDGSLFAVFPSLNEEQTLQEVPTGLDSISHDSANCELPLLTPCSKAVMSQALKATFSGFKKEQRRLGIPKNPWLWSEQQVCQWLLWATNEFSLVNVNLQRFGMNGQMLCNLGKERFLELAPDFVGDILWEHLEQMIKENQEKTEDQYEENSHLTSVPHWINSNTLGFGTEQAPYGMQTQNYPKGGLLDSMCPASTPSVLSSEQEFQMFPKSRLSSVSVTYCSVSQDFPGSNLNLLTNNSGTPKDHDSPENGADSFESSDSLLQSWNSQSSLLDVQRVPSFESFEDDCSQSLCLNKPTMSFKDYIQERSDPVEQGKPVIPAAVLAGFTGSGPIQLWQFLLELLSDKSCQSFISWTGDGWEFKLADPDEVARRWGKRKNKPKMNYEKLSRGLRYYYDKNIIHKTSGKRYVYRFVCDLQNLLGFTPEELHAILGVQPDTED
Method in brief: as §1

SPDEF = target: T9, SPDEF (Homo sapiens, UniProt O95238 1-335); conditions: protein: recombinant; tags: N-terminal GST; dsDNA, one strand shown
T9 sequence: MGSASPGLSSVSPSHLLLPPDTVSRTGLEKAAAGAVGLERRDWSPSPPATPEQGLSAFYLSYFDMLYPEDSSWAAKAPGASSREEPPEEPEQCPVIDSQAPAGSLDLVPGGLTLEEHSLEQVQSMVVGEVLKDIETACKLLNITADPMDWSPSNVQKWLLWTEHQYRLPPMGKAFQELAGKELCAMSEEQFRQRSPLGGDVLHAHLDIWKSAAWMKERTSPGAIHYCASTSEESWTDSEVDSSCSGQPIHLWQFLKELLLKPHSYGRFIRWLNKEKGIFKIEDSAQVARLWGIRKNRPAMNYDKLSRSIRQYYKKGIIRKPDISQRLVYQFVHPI
Method in brief: as §1

ETV7 = target: T10, ETV7 (Homo sapiens, UniProt Q9Y603 1-341); conditions: protein: recombinant; tags: N-terminal GST; dsDNA, one strand shown
T10 sequence: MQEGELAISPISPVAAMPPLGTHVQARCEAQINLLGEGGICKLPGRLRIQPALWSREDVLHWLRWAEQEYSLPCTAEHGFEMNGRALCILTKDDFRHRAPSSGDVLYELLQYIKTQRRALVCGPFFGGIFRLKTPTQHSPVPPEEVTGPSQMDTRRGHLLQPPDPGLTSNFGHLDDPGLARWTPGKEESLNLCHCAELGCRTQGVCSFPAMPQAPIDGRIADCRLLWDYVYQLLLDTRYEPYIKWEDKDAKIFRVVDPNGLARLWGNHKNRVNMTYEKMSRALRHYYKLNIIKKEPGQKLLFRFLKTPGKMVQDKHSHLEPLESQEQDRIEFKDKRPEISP
Method in brief: as §1

ELF5 = target: T11, ELF5 (Homo sapiens, UniProt Q9UKW6-2 1-255); conditions: protein: recombinant; tags: N-terminal GST; dsDNA, one strand shown
T11 sequence: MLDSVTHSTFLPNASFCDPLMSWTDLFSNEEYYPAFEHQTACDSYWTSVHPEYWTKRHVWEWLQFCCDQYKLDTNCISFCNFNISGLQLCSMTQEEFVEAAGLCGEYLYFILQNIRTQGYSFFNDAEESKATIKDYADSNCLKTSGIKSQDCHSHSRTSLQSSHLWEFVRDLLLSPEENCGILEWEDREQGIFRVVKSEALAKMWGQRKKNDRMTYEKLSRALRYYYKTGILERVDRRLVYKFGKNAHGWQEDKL
Method in brief: as §1

ETV3 = target: T12, ETV3 (Homo sapiens, UniProt P41162-2 1-143); conditions: protein: recombinant; tags: N-terminal GST; dsDNA, one strand shown
T12 sequence: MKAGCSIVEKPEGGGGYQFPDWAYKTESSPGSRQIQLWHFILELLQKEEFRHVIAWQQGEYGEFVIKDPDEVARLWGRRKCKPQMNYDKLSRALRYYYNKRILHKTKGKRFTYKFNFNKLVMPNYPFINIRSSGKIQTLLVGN
Method in brief: as §1

ETV6 = ETV6 (Homo sapiens, UniProt P41212 1-452); conditions: protein: recombinant; tags: N-terminal GST; dsDNA, one strand shown
Chain of ETV6 (P41212 whole entry): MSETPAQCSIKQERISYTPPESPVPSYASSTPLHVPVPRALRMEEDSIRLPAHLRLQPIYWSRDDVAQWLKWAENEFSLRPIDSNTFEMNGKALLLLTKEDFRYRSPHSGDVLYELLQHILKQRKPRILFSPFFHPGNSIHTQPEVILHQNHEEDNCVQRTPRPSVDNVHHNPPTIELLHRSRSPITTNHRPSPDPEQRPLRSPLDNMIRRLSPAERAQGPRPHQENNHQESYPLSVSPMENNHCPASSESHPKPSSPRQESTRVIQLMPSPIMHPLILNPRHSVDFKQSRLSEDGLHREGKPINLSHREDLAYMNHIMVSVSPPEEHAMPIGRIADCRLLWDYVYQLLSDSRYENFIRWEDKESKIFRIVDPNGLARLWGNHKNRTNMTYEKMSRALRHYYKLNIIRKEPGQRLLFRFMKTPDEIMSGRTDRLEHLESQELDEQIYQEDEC
Method in brief: as §1

CTCGCG
binding signal (FEV): 1.35 fold enrichment (6-mer frequency, TF over GST control)
binding signal (ETV5): 1.48 fold enrichment (6-mer frequency, TF over GST control)
binding signal (HSF1): 1.55 fold enrichment (6-mer frequency, TF over GST control)
binding signal (SPIC): 1.3 fold enrichment (6-mer frequency, TF over GST control)
binding signal (ELF4): 1.48 fold enrichment (6-mer frequency, TF over GST control)
binding signal (ELK4): 1.59 fold enrichment (6-mer frequency, TF over GST control)
binding signal (ETV2): 1.39 fold enrichment (6-mer frequency, TF over GST control)
binding signal (ELF3): 1.53 fold enrichment (6-mer frequency, TF over GST control)
binding signal (CRX): 1.3 fold enrichment (6-mer frequency, TF over GST control)
binding signal (ETV1): 1.47 fold enrichment (6-mer frequency, TF over GST control)
binding signal (ERF): 1.41 fold enrichment (6-mer frequency, TF over GST control)
binding signal (ETV3L): 1.44 fold enrichment (6-mer frequency, TF over GST control)
binding signal (ETS2): 1.47 fold enrichment (6-mer frequency, TF over GST control)
binding signal (SPDEF): 1.4 fold enrichment (6-mer frequency, TF over GST control)
binding signal (ETV7): 1.38 fold enrichment (6-mer frequency, TF over GST control)
binding signal (ELF5): 1.42 fold enrichment (6-mer frequency, TF over GST control)
binding signal (ETV3): 1.42 fold enrichment (6-mer frequency, TF over GST control)
binding signal (ETV6): 1.36 fold enrichment (6-mer frequency, TF over GST control)
